# Test results taken from the supplement of paper PMC10849652.
# The full data set covers some 8,800 targets. This sample favours those with a hit. About 0.5% of all pairs of compound and target were hits. A number with no mark means an inactive call.
# Legend:
# Test in all cases: log2 fold change, soluble protein after heating vs DMSO (PISA); higher = thermal stabilisation; K562 lysate, 10 uM; active = over 0.2 and 3.5 SD of the protein, either way, in both replicates (recomputed)
# ibrutinib = compound: C=CC(=O)N1CCC[C@@H](n2nc(-c3ccc(Oc4ccccc4)cc3)c3c(N)ncnc32)C1 [ibrutinib]
# Method in brief: (§1)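 To prepare the extract, K562 pellets were dounce-homogenised in PBS pH 7.4 with 1 mM MgCl2, giving crude material at 1 mg/mL protein. This was treated with 10 μM compound for 30 min, then heated in aliquots for 3 min over 48°C-58°C before pooling and addition of NP-40 to 0.5% at 4°C. Centrifugation at 21,000xg for 90 min left soluble protein in the supernatant, which TMTpro 16plex LC-MS/MS quantified with equalised channel sums. Results are log-two fold changes in thermal stability compared with solvent controls, from duplicates.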
# [1] = compound: CC(=O)c1cnc2ccc(-c3cc(Cl)c(O)c(Cl)c3)nc2c1N[C@H]1CC[C@H](CN(C)C)CC1
# Method in brief: as §1
# ralimetinib = compound: CC(C)(C)Cn1c(N)nc2ccc(-c3[nH]c(C(C)(C)C)nc3-c3ccc(F)cc3)nc21 [ralimetinib]
# Method in brief: as §1
# [2] = compound: CC(C)(O)CC(=O)NCCn1ccc2ncnc(Nc3ccc(Oc4cccc(C(F)(F)F)c4)c(Cl)c3)c21
# Method in brief: as §1
# [3] = compound: CC(C)C1=C2N=C(C=C(N2N=C1)NCC3=CC=CC=C3)NCCCCCCN
# Method in brief: as §1
# [4] = compound: CC1=C(C2=C(C=C1)C(=O)C3=CC=CC=C3N2CCCN)C
# Method in brief: as §1
# [5] = compound: CC1=C(C=C(C=C1)NC(=O)C2=CC(=CC=C2)C(C)(C)C#N)NC3=CC4=C(C=C3)N=CN(C4=O)C
# Method in brief: as §1
# [6] = compound: CC1=C(C=C(C=C1)NC(=O)C2=CC(=CC=C2)N(C)C)NC(=O)C3=CC=C(C=C3)O
# Method in brief: as §1
# [7] = compound: CC1=CC=C(C=C1)SC2=C3C=C(SC3=CN=C2)C(=O)N
# Method in brief: as §1
# [8] = compound: CC1=C(C(CC(=O)N1)C2=CC=C(C=C2)C(F)(F)F)C(=O)NC3=C(C=C4C(=C3)C=NN4)F
# Method in brief: as §1
# UniProt Q5VT25, sequence (Q5VT25 whole entry, looked up): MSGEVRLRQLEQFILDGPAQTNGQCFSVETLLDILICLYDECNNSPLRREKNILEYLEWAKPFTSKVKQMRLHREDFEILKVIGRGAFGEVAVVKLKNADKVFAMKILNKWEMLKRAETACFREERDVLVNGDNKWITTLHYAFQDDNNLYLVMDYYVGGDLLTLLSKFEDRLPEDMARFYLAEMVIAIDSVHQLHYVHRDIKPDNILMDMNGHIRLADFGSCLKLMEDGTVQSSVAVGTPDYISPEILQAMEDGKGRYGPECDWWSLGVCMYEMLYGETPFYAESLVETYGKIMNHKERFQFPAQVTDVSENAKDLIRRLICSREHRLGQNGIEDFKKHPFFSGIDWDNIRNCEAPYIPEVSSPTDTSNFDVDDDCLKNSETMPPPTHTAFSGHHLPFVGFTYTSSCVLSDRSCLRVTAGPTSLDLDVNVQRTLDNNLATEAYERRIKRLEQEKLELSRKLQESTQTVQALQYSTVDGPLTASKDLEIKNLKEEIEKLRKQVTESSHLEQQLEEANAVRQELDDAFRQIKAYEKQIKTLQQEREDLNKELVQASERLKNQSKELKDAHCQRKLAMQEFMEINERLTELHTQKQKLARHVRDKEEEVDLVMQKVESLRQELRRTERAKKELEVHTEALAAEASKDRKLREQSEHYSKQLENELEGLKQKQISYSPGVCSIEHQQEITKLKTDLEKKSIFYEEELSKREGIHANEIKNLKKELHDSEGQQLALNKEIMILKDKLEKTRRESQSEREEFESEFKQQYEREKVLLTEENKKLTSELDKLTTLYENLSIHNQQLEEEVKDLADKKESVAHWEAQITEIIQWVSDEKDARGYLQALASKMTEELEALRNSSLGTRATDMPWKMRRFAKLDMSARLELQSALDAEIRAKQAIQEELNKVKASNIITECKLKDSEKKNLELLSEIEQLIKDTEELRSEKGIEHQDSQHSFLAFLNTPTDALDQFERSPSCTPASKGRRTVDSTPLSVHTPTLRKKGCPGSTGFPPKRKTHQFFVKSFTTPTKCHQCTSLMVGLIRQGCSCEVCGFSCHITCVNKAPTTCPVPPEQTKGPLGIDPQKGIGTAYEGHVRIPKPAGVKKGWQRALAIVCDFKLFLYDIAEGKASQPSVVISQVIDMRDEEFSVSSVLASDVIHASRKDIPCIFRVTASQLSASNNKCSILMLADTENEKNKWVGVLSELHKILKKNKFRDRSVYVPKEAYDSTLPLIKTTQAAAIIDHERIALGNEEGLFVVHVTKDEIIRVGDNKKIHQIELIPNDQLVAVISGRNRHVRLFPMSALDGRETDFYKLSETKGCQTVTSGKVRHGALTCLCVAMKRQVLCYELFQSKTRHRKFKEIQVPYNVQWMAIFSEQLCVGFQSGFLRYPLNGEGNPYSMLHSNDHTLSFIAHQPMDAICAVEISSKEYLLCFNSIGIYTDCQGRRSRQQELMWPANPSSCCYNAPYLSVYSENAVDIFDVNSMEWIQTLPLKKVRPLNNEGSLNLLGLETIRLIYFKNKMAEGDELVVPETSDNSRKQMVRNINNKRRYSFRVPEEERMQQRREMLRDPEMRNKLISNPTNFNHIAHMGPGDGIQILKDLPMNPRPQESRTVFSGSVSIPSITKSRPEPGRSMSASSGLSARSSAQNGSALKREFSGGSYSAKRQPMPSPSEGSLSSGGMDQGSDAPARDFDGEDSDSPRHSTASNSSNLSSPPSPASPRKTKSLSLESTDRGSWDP
# UniProt Q13555, sequence (Q13555 whole entry, looked up): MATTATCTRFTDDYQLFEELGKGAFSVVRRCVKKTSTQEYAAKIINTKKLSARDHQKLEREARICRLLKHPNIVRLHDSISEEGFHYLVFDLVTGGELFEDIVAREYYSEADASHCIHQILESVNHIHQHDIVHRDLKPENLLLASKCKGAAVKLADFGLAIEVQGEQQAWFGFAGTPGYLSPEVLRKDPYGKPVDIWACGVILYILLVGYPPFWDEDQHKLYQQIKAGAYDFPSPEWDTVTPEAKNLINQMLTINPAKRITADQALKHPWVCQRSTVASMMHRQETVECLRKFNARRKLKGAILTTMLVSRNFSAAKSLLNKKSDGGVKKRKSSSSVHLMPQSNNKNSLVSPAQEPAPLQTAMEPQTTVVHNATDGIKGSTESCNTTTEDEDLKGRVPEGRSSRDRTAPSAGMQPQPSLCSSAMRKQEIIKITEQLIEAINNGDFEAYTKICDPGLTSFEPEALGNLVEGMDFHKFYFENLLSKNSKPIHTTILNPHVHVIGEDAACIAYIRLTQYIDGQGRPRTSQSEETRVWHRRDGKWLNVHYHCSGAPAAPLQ
# UniProt P04632, sequence (P04632 whole entry, looked up): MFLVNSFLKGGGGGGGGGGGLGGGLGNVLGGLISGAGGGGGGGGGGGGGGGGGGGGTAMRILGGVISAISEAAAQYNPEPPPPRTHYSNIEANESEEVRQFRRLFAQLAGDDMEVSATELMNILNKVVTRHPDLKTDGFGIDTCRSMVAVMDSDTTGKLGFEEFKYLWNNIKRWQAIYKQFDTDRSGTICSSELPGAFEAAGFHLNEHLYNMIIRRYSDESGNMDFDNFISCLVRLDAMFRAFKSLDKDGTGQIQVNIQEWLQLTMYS
# UniProt Q9UL45, sequence (Q9UL45 whole entry, looked up): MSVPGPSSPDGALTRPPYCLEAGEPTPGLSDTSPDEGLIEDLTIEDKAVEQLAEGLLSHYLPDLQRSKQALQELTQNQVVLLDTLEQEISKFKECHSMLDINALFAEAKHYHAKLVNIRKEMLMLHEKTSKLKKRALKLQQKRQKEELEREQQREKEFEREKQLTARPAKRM
# UniProt Q13825, sequence (Q13825 whole entry, looked up): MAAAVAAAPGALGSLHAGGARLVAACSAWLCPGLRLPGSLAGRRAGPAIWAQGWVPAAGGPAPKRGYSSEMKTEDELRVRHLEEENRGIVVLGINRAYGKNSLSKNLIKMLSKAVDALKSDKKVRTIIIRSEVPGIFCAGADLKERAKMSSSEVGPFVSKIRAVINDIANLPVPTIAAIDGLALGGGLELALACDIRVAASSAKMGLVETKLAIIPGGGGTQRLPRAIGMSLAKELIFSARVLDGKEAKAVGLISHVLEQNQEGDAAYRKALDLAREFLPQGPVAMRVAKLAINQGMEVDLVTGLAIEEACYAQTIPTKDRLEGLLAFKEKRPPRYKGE
# UniProt Q96B23, sequence (Q96B23 whole entry, looked up): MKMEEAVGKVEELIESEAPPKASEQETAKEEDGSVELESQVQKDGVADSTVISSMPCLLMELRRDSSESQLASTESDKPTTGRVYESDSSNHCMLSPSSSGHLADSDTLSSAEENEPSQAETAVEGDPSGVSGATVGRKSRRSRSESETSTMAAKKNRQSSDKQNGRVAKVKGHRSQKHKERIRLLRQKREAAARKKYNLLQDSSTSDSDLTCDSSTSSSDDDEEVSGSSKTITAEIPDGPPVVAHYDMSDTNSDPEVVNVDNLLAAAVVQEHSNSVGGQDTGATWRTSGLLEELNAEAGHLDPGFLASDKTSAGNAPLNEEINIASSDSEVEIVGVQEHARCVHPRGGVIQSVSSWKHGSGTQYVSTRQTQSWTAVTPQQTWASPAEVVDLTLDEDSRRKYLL
# UniProt Q9BSU1, sequence (Q9BSU1 whole entry, looked up): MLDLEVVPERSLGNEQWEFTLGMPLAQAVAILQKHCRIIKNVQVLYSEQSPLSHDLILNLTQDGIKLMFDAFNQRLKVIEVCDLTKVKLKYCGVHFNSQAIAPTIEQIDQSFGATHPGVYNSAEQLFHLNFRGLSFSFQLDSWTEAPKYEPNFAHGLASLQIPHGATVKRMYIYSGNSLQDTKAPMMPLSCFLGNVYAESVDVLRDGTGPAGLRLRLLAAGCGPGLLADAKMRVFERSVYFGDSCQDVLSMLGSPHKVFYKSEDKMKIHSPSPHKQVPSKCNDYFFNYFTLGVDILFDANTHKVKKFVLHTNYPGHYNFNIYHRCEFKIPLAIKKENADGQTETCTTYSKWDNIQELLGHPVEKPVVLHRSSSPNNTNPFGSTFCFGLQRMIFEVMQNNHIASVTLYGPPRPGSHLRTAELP
# UniProt O95429, sequence (O95429 whole entry, looked up): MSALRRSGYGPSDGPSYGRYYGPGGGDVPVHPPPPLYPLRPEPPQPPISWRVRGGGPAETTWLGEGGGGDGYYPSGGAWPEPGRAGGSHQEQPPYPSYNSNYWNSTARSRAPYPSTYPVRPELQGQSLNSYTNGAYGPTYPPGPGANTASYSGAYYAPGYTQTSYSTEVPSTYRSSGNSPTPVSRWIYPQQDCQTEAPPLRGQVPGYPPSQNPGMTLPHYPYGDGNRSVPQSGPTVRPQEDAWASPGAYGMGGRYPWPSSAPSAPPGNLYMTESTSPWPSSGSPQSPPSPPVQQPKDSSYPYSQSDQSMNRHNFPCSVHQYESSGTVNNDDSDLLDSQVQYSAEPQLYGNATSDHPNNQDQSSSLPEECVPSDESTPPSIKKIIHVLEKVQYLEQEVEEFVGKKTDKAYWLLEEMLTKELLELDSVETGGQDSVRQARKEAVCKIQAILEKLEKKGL
# UniProt Q9Y6H1, sequence (Q9Y6H1 whole entry, looked up): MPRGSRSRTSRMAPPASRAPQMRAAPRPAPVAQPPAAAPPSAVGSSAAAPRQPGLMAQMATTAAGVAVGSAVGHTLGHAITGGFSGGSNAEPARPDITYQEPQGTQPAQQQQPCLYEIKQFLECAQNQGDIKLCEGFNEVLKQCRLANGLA
# UniProt Q96NL8, sequence (Q96NL8 whole entry, looked up): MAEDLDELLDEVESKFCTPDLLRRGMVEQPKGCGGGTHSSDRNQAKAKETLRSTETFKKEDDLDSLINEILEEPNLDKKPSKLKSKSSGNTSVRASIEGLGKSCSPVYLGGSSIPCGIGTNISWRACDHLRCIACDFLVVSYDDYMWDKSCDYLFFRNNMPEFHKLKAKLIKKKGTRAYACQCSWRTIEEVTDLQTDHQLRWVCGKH
# UniProt Q9HB09, sequence (Q9HB09 whole entry, looked up): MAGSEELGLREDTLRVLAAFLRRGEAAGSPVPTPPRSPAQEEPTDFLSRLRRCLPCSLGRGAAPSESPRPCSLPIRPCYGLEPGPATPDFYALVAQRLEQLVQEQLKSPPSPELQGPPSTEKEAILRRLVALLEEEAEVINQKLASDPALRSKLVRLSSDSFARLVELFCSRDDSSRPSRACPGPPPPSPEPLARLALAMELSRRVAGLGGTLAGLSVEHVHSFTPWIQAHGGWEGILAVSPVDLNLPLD
Target,log2 fold change (ibrutinib),log2 fold change [1],log2 fold change (ralimetinib),log2 fold change [2],log2 fold change [3],log2 fold change [4],log2 fold change [5],log2 fold change [6],log2 fold change [7],log2 fold change [8]
ATXN2 (UniProt F8WB05),-0.538,-0.104,0,0.033,0.037,0.006,0.119,-0.044,0.048,
CASC4 (UniProt Q6P4E1),0.001,-0.032,-0.029,-0.008,-0.012,0.057,-0.016,0.029,-0.036,-0.055
BORCS5 (UniProt Q969J3),0.088,-0.02,-0.033,0.012,0.033,-0.012,0.021,0.034,-0.001,0.153
BTRC (UniProt Q9Y297),0.026,0.012,0.068,-0.033,0.045,,,0.075,-0.002,0.015
CEP152 (UniProt O94986),-0.077,,0.144,-0.092,-0.062,-0.071,0.095,-0.067,,-0.04
CAD (UniProt P27708),-0.009,-0.016,0.03,-0.002,0.005,0.026,0.009,0.009,0.018,-0.005
CEP120 (UniProt Q8N960),-0.02,-0.061,-0.076,-0.132,0.001,-0.224,-0.015,0.001,-0.085,-0.174
BCL2L12 (UniProt Q9HB09),-0.26,-0.084,0.073,-0.024,0.057,-0.021,0.028,-0.024,0.099,0
C8orf37 (UniProt Q96NL8),0.214,-0.037,-0.004,0.031,-0.038,-0.006,0.089,0.031,-0.089,
BRD3 (UniProt Q15059),-0.011,0.04,,,0.095,-0.033,0.059,,-0.074,-0.054
CBX5 (UniProt P45973),-0.047,-0.007,-0.024,-0.087,-0.02,-0.02,0.028,0.007,-0.033,-0.088
CHCHD2 (UniProt Q9Y6H1),-0.122,-0.005,-0.068,0.035,0.02,0.023,-0.172,-0.046,0.069,0.112
BLOC1S6 (UniProt Q9UL45),0.156,-0.07,0.015,0.061,-0.029,-0.033,-0.001,-0.017,0.012,0.014
CEP295 isoform 3 (UniProt Q9C0D2),-0.182,-0.048,0.005,0.009,-0.019,,0.041,0,0.053,0.02
C18orf25 isoform 2 (UniProt Q96B23),0.126,0.1,-0.065,-0.027,-0.013,0.015,,-0.017,-0.076,-0.088
BAG4 (UniProt O95429),0.082,0.005,-0.009,0.02,-0.035,0,-0.375 (active),-0.021,-0.017,-0.014

Target,log2 fold change (ibrutinib),log2 fold change [1],log2 fold change (ralimetinib),log2 fold change [2],log2 fold change [3],log2 fold change [4],log2 fold change [5],log2 fold change [6],log2 fold change [7],log2 fold change [8]
CDS2 (UniProt O95674),0.008,-0.013,-0.061,-0.07,-0.03,0.004,0.05,0.04,-0.015,-0.025
CEP41 (UniProt Q9BYV8),0.014,0.045,,,0.021,0.095,0.011,,-0.031,-0.025
ATF7IP2 (UniProt Q5U623),0.054,-0.03,0.045,-0.201,0.058,,0.097,-0.04,-0.088,-0.056
CARHSP1 (UniProt H3BNU9),0.147,-0.005,,,,,,,0.107,-0.107
CDC42BPA isoform 6 (UniProt Q5VT25),0.016,0.039,0.012,-0.013,0.03,-0.004,0.018,0.034,-0.003,0.005
CAPNS1 (UniProt P04632),0.076,0.002,0.035,-0.007,-0.015,0.053,0,-0.025,0.01,0.006
CDKN1B (UniProt P46527),0.141,0.013,0.037,0.069,-0.037,-0.053,-0.325,-0.019,0.017,
AUH (UniProt Q13825),0.024,0.103,-0.161,-0.003,0.011,-0.304,0.015,-0.132,-0.058,
CDC7 (UniProt O00311),0.04,0.09,0.014,0.028,0.047,-0.011,0.05,-0.002,-0.07,0.066
BICRA (UniProt Q9NZM4),-0.053,-0.093,-0.138,-0.271,0.102,-0.168,-0.012,-0.003,-0.156,
CAMK2G isoform 8 (UniProt Q13555),0.036,0.173,-0.022,0.009,-0.001,0.073,-0.03,0.05,-0.027,-0.019
CAPNS1 (UniProt U3KPR7),0.034,-0.007,,,,,,,0.099,0.155
C16orf70 (UniProt Q9BSU1),-0.048,-0.011,0.034,0.031,-0.068,-0.043,0,0.058,-0.024,
ATE1 (UniProt O95260),0.081,-0.025,,,,,-0.101,,-0.022,
C6orf120 (UniProt Q7Z4R8),0.013,-0.017,,,-0.003,0.015,,,0.126,
C1orf112 (UniProt Q9NSG2),0.014,0.038,0.022,-0.061,0.017,-0.085,-0.029,0.036,0.091,0.067
